This is an account of results in PubChem BioAssay (Tox21).

Results filed as inconclusive are left out. A call without a number means that no potency is given here. A number with no mark means an inactive call. Calls of active or inactive are those of the source. Calls come from the whole dose curve; as a rule, active = well fitted inhibition curve with a large enough effect in the signal ratio in the repeat runs (not every such curve was filed as active); inconclusive = weak or mixed curves, or effect the other way; inactive = flat fitted curve, though single readings scatter; the % refers to the signal ratio.

This experiment can be described thus: cAMP Responsive Elements (CRE) small molecule antagonists, cell-based qHTS assay (AID 1963591). Particulars: CRE-bla HEK293T, beta-lactamase FRET ratio; series mostly up to 92.4 µM. The text has this:
U.S. Tox21 Program National Center for Advancing Translational Sciences [NCATS] Division of Preclinical Innovation [DPI] U.S. Environmental Protection Agency [EPA] National Institutes of Environmental Health Sciences [NIEHS] National Toxicology Program [NTP] U.S. Food and Drug Administration [FDA] Tox21 Assay Overview: CREB (cyclic-AMP Responsive Element Binding Protein) is a cellular transcription factor. It binds to certain DNA sequences called cAMP Responsive Elements (CRE) and regulates the transcription of the genes. […] This cell line can be used to find agonists/antagonists of the cyclic AMP signaling pathway. The activation of the report gene under culture conditions can be detected by fluorescence intensity. This cell line has been used to screen the Tox21 10K compound library to […].
Tox21 Assay Protocol Summary: CRE-bla Hek 293T cells were suspended in assay medium (DMEM containing 10% dialyzed FBS, 0.1 mM NEAA, 1 mM sodium pyruvate and 25 mM HEPES) and dispensed at 2,000 cells/4 uL /well into 1536-well black wall/clear bottom plates using a Multidrop Combi (ThermoFisher Scientific, Waltham, MA) dispenser. After the assay plates were incubated at 37 C/5% CO2 for 18 hrs, 23 nL of compounds dissolved in DMSO, positive controls or DMSO only was transferred to the assay plate by a pintool workstation (Kalypsys, San Diego, CA), followed by addition of 1 […] uL of 1.25uM NKH477 (0.25 uM as final concentration) in assay medium using a Flying Reagent Dispenser (Aurora Discovery, San Diego, CA). The plates were incubated at 37 C and 5% CO2 for 3 hrs. Then 1 uL of LiveBLAzer B/G FRET substrate (Invitrogen, Carlsbad, CA) was added to each well using Bioraptr Flying Reagent Dispenser (FRD, Aurora Discovery, San Diego, CA). The plates were incubated at room temperature for 2 h.
(Quantitative high-throughput screening tests each substance at several concentrations.)
For `CC(=O)N(O)CCCCCNC(=O)CCC(=O)N(O)CCCCCNC(=O)CCC(=O)N(O)CCCCCN`, the Potency result is “inactive”. Turning to `CCCCCCCCCCCCCCCCC`, the Potency result is “inactive”. The same measure, in the same setting: in the case of `COc1cc(C(=S)N2CCOCC2)ccc1O` it was “inactive”; in that of `Oc1ccccc1O`, “inactive”. The same measure, in the same setting: for `Cc1ccc(C(=O)O)cc1` the value was “inactive”; for `CC1=CC(=O)[C@H]2C[C@@H]1C2(C)C`, “inactive”; for `C1COC1`, “inactive”. Still for that read-out and setting: in the case of `C/C=C/C(=O)C1=C(C)C=CCC1(C)C` it was “inactive”.

Take `CCOC(=O)CC(C(C)=O)C(C)=O`: the Potency entry was “inactive”. Still for that read-out and setting: for `CNC1(C)C2CCC(C2)C1(C)C` (stereo not given) the value was “inactive”; for `CC(C[N+](C)(C)C)OC(N)=O` (stereo not given), “inactive”. As to `CCCCCCCCCOCC1CO1` (stereo not given), the Potency entry is “inactive”.

In the case of `CCCCCCCCCCCCCC`, the Potency entry was “inactive”.

Take `CC1CCC(C(C)(C)S)C(=O)C1` (stereo not given): the Potency result was “inactive”. Turning to `CCCCCCCCN(C)C`, the Potency result is “inactive”. For `CN(C)C(=O)Oc1ccc[n+](C)c1`, the Potency entry was “inactive”. Still for that read-out and setting: in the case of `N#CC1(c2ccc(F)cc2)CCC(=O)CC1` it was “inactive”; in that of `CC(C)(C)C(=O)OCOP(=O)(COCCn1cnc2c(N)ncnc21)OCOC(=O)C(C)(C)C`, “inactive”. Still for that read-out and setting: for `CC(C)(C)c1cc(Cc2cc(C(C)(C)C)c(O)c(C(C)(C)C)c2)cc(C(C)(C)C)c1O` the value was “inactive”. Same read-out and setting: in the case of `CCC(C)SSC(C)CC` (stereo not given) it was “inactive”; in that of `O=C(c1ccccc1)C1(O)CCCCC1`, “inactive”; in that of `COC(=O)Cc1cccc2ccccc12`, “inactive”. On to `CC1(C)O[C@H]2CC(=O)OC[C@]23[C@H]2CC[C@@]4(C)[C@H](c5ccoc5)OC(=O)[C@H]5O[C@]54[C@]2(C)C(=O)C[C@@H]13`, for which the Potency result was “inactive”. In the case of `N[C@@H](Cc1c[nH]c2ccc(O)cc12)C(=O)O`, the Potency result was “inactive”. Take `C=CCOCC(CO)(COCC=C)COCC=C`: the Potency entry was “inactive”. On the same count and under the same terms, for `O=C(O)c1cccc(C(F)(F)F)c1` the value was “inactive”; for `O=c1c(-c2ccc(O)cc2)coc2cc(O)ccc12`, “inactive”; for `CNC(=O)[C@H]1O[C@@H](n2cnc3c(NCc4cc(Cl)ccc4OCc4cc(C)no4)ncnc32)[C@H](O)[C@@H]1N`, “inactive”.

As to `C=C(C)C(=O)OCCC(F)(F)C(F)(F)C(F)(F)C(F)(F)C(F)(F)C(F)(F)F`, the Potency entry was “inactive”. For `CC/C=C\CCOC(=O)CC`, the Potency entry was “inactive”. On to `O=C1OC(=O)c2ccc3c4c(ccc1c24)C(=O)OC3=O`, for which the Potency entry is “inactive”. `O=C[O][Al]([O]C=O)[O]C=O`: the Potency entry was “inactive”. The same measure, in the same setting: in the case of `CC(C)=CCC[C@H](C)CC=O` it was “inactive”; in that of `OC1OC[C@@H](O)[C@H](O)[C@H]1O` (stereo not given in full), “inactive”. The same measure, in the same setting: for `O=C(/N=N/C(=O)OCc1ccccc1)OCc1ccccc1` the value was “inactive”. Consider `COC(=O)c1ccc2cc(C(=O)OC)ccc2c1`, for which the activity change, negative = inhibition is -4.98% [at 18.9 µM]. As for `CN=C(NC#N)NCCSCc1nc[nH]c1C`, the Potency result is “inactive”.

Consider `O=S(=O)(Oc1ccc(Cl)cc1Cl)c1ccccc1`, for which the Potency result is “inactive”. Same read-out and setting: for `O=c1[nH]cnc2c1ncn2[C@@H]1O[C@H](CO)[C@@H](O)[C@H]1O` the value was “inactive”.

Regarding `O=C1OC[C@H](Cc2cccc(O)c2)[C@H]1Cc1cccc(O)c1`, the Potency result is “inactive”.
